Consider 106 compounds from PubChem BioAssay AID2315 (National Center for Advancing Translational Sciences (NCATS), 2010).

The campaign covered roughly 290,000 compounds. About 27,000 (9.3%) were called active. Rule as the data show it: active = inhibition mostly above about 28% (no sharp cut-off); inactive = mostly below about 43%. What follows is part of a selection rich in actives, with near analogues and random picks from the rest.

A short description of the experiment: A qHTS for Small Molecule Inhibitors of Shiga Toxin. Also: 0% is about no effect. The settings on record: Vero cells, Shiga toxin protein synthesis inhibition reporter; at 38.7 µM, hits give high values. Background: qHTS replaces the single test concentration by a dilution series.
As usually defined, the inhibition is the relative decrease from the control value, in per cent. Consider `CN(CC(=O)Nc1ccc(F)cc1)C(=O)c1ccc(-c2ccc(Cl)cc2)o1`, for which the inhibition was 5.28% (inactive).

As to `Cc1ccccc1NC(=O)CSc1ccc2nnc(-c3ccccn3)n2n1`, the inhibition was 15.7% (inactive).

For `CCN(CC)CCNC(=O)CCCCCn1c(=O)[nH]c2cc(C(=O)OC)ccc2c1=O`, the inhibition is 11.7% (inactive).

In the case of `O=C(Cc1ccccc1)N1CCN(S(=O)(=O)c2ccc([N+](=O)[O-])cc2)CC1`, the inhibition was -23.6% (inactive).

Take `COc1cccc(CC2(CO)CCCN(CC3=Cc4cc(OC)ccc4OC3)C2)c1` (stereo unspecified): the inhibition is -9.4% (inactive).

Turning to `NNC(=O)c1cccc(COCC(F)(F)C(F)F)c1`, the inhibition was -2.2% (inactive).

Consider `CC1CCN(CCCn2c(SCC(=O)NC3CCCC3)nc3ccccc3c2=O)CC1`, for which the inhibition was 17.3% (inactive).

For `CC1CCCCC1NC(=O)/C(C#N)=C/C=C/c1ccccc1[N+](=O)[O-]` (stereo unspecified), the inhibition was 52.2% (active).

Regarding `COc1ccc(-c2c(C#Cc3ccccc3)c3ccccc3n2C)cc1`, the inhibition is 43.7% (active).

For the compound `CCc1ccc2nc(N(CCCN(C)C)C(=O)c3ccc4c(c3)OCCO4)sc2c1`, the inhibition is -6.1% (inactive).

On to `CN(C)/C(=N\OC(=O)c1ccccc1)c1nonc1N`, for which the inhibition is -8.6% (inactive).

Turning to `COc1ccc(-n2ncc3c(N4CCc5ccccc54)ncnc32)cc1`, the inhibition is 105% (active).

On to `CN(C)c1ccc(NC(=O)CN2C3CCCC2CC(NC(=O)c2ccccc2)C3)cc1` (stereo unspecified), for which the inhibition was 27.2% (inactive).

In the case of `CCc1c(C)nc(N)n2c(SCC(=O)NC3CCCCC3)nnc12`, the inhibition is -19.4% (inactive).

For `COc1ccc(C(=O)N/N=c2\oc3ccccc3cc2C(N)=O)cc1`, the inhibition was 55.8% (inactive).

With `COc1ccccc1C(=O)Nc1ccc(OCc2nnc3c4ccccc4c(C)nn23)cc1`, the inhibition was 6.17% (inactive).

For the compound `O=C(CN1CCN(c2ccccc2)CC1)Nc1ccc(F)cc1`, the inhibition is 2.65% (inactive).

Consider `Cc1ccc(NC(=O)CN(C)CC(=O)Nc2cccc(F)c2)cc1[N+](=O)[O-]`, for which the inhibition was 14.5% (inactive).

Regarding `Cc1ccc(-c2ccc(=O)n(Cc3ccc(F)cc3Cl)n2)cc1`, the inhibition is -3.36% (inactive).

On to `Cc1cccc(C(=O)NC(=S)N(C)C2CCCCC2)c1`, for which the inhibition was 117% (active).

In the case of `CCS(=O)(=O)N1Cc2ccccc2CC1C(=O)Nc1ccc(OC)cc1OC` (stereo unspecified), the inhibition was 24.9% (inactive).

On to `O=C(CSC(=S)N1CCOCC1)c1cc(Br)cc(Br)c1O`, for which the inhibition was -11.8% (inactive).

Take `Cc1ccc(NC(=O)Nc2cccc(C(F)(F)F)c2)nc1`: the inhibition was 52.4% (inactive).

On to `COc1cccc(COc2ccc(N(C)S(=O)(=O)c3ccccc3)cc2)c1`, for which the inhibition is 26% (inactive).

`CCc1ccc(C(CNc2nc(C(F)(F)F)nc3ccccc23)N(C)C)cc1` (stereo unspecified): the inhibition was -12.5% (inactive).

With `CCOc1ccccc1-c1cc(C(=O)N/N=C(\C)c2cccnc2)c2ccccc2n1`, the inhibition was -30.4% (inactive).

Regarding `CN(C(=O)C1CCOC1)c1nnc(-c2cccnc2)s1` (stereo unspecified), the inhibition was 22% (active).

On to `COc1ccc(CNC(=O)Cc2ccc(-c3ccccc3)cc2)cc1OC`, for which the inhibition is -1.2% (inactive).

On to `COc1ccc(-n2cnc3cc(NCc4ccco4)ccc32)cc1`, for which the inhibition is 66.3% (inactive).

For `COc1ccccc1-c1nnc(NC(=O)c2ccc3ncsc3c2)o1`, the inhibition was 92.1% (active).

Turning to `CCN1C(=O)C(CC(=O)Nc2cc(C)ccc2C)SC1=Nc1ccc(S(N)(=O)=O)cc1` (stereo unspecified), the inhibition is 28.8% (inactive).

Consider `Fc1cc(F)c2nc(Nc3nc4c(F)cccc4s3)sc2c1`, for which the inhibition was 28.3% (inactive).

On to `COc1cc(OC)c(C(=O)NCc2ccc3c(c2)OCO3)cc1OC`, for which the inhibition was -10.8% (inactive).

Consider `CCCCCOc1ccc(CSC2=NCCN2)cc1[N+](=O)[O-]`, for which the inhibition is 63.7% (active).

Regarding `COc1cc(C(=O)NCCOC(=O)c2cccc(N(C)C)c2)cc(OC)c1OC`, the inhibition is -2.34% (inactive).

Turning to `CCOC(=O)N1CCN(S(=O)(=O)c2ccc(-n3cnnn3)cc2)CC1`, the inhibition is 5.66% (inactive).

For the compound `CCNCc1cc2cc(C)ccc2[nH]c1=O`, the inhibition is 12% (inactive).

On to `C[C@H](C(=O)CC(=O)OC(C)(C)C)[C@H](O)c1ccc(C(F)(F)F)cc1`, for which the inhibition is 1.74% (inactive).

On to `O=C(Nc1ccccc1Cl)Nc1cccc2cccnc12`, for which the inhibition was 40.9% (active).

Regarding `COc1ccc(N=Nc2ccc(O)c(P(=O)(c3ccccc3)c3ccccc3)c2)cc1`, the inhibition was -5.57% (inactive).

Consider `Cc1cccc(C)c1NC(=O)CN1C(=O)C(C)Oc2ccccc21` (stereo unspecified), for which the inhibition was -3.24% (inactive).

With `Cc1ccc(NS(=O)(=O)c2cc3c(cc2C)NC(=O)CO3)cc1`, the inhibition was -3.52% (inactive).

With `COc1ccc(C(=O)NC(=S)N2CCNC(=O)C2CC(=O)OC(C)C)cc1` (stereo unspecified), the inhibition is -13.5% (inactive).

With `Cc1ccc(NC2CCCN(C(=O)CCc3cn[nH]c3)C2)cc1C` (stereo unspecified), the inhibition was 9.62% (inactive).

With `CCCCC1(C(=O)OCC)NC(c2ccc(O)cc2)C2C(=O)N(c3ccccc3)C(=O)C21` (stereo unspecified), the inhibition was -10.2% (inactive).

On to `O=[N+]([O-])c1ccc(N(CCO)Cc2ccccc2)c([N+](=O)[O-])c1`, for which the inhibition was 6.65% (inactive).

Regarding `CC(C)CNC(=O)CC(NCC(C)C)C(=O)O` (stereo unspecified), the inhibition was -15% (inactive).

With `CCOC(=O)c1cn(Cc2cccc(C)c2)nn1`, the inhibition was 1.57% (inactive).

Regarding `O=[N+]([O-])c1ccc(N2CCN(c3ccc(F)cc3)CC2)cn1`, the inhibition is 20.3% (inactive).

Regarding `COc1ccc(C(=O)C2CCCN(C(=O)c3cc(C)on3)C2)cc1F` (stereo unspecified), the inhibition is -1.62% (inactive).

On to `CCOc1cccc(-c2nnc(SCC(=O)NC3CC3)n2C)c1`, for which the inhibition was 27% (inactive).

Consider `O=C(N/N=C/c1cc2c(cc1Br)OCO2)C1COc2ccccc2O1` (stereo unspecified), for which the inhibition was 77.9% (active).

Regarding `CCc1c(C)sc(NC(=O)c2cccs2)c1C(N)=O`, the inhibition is 107% (active).

Turning to `Cc1cc(Cl)c2oc(C(=O)N(C)C(C)c3ccccn3)c(C)c2c1` (stereo unspecified), the inhibition was 50.1% (active).

`O=C(NCCc1ccccc1)C1CC1`: the inhibition is 8.81% (inactive).

For `CCCn1c(C(C)Nc2nc(-c3ccc(C)cc3)cs2)nc2cc(Cl)c(N3CCCCC3)cc21` (stereo unspecified), the inhibition is -1.11% (inactive).

Turning to `O=C(CSc1nc(-c2ccccc2)cs1)Nc1cccc([N+](=O)[O-])c1`, the inhibition was 81.3% (active).

Regarding `CCCNC(=O)COc1coc(CN2CCN(Cc3ccccc3)CC2)cc1=O`, the inhibition is -16.7% (inactive).

On to `COC(=O)c1ccc(NC(=O)c2cc3c(CO)cnc(C)c3oc2=Nc2cccc(C(N)=O)c2)cc1`, for which the inhibition was -1.8% (inactive).

On to `O=C(Nc1ccc([N+](=O)[O-])cc1)C1CC12CCC2` (stereo unspecified), for which the inhibition is 76.1% (active).

Regarding `CCOc1ccc(C(=O)Nc2cccc(SC)c2)cc1`, the inhibition is 47.7% (active).

On to `O=C(CCSc1ccccc1)N1CCN(c2ccccc2F)CC1`, for which the inhibition is 95.5% (active).

Regarding `O=C(Nc1ccccc1)Nc1ccccc1C(=O)NCc1ccco1`, the inhibition was 17.2% (inactive).

Regarding `O=C(c1cc2ccccc2o1)N1CCN(c2cccc(C(F)(F)F)c2)CC1`, the inhibition was -15.8% (inactive).

As for `Cc1[nH]c2c(C(=O)N3CCCC(CCC(=O)NCc4ccccc4F)C3)cccc2c1C` (stereo unspecified), the inhibition is 16.4% (inactive).

Consider `COc1ccc(CNc2ncnc3ccccc23)cc1`, for which the inhibition was -14.9% (inactive).

For `Cc1oc2cc3oc(=O)ccc3cc2c1C`, the inhibition is 40.7% (active).

In the case of `NS(=O)(=O)c1ccc2nc(NC(=O)C3=COCCO3)sc2c1`, the inhibition was 31.7% (active).

Take `O=C(CNC(=O)c1cccnc1)N/N=C/c1cccnc1`: the inhibition is -13% (inactive).

Regarding `COC(=O)C(=Nc1ccccc1)/C(C(=O)C(=O)N(C)c1ccccc1)=C(\O)c1ccc(Cl)cc1`, the inhibition was 127% (active).

In the case of `O=C(CN1CCC(O)(c2cccc(C(F)(F)F)c2)CC1)NCCc1ccccc1`, the inhibition is -6.9% (inactive).

On to `CCn1c(SCC(=O)NC2CC2)nnc1-c1ccncc1`, for which the inhibition was 6.57% (inactive).

Take `O=C(NCc1ccccc1Cl)C1CCCO1` (stereo unspecified): the inhibition is 19.8% (inactive).

Take `O=C(O)Cc1sc(-c2ccccc2)nc1-c1cccs1`: the inhibition was 47.2% (inactive).

With `O=C(Nc1nc(-c2ccc3c(c2)OCO3)cs1)c1ccncc1`, the inhibition is 42.9% (inactive).

With `COC(=O)c1ccc(NC(=O)CSc2nncn2-c2cccnc2)cc1`, the inhibition was 29.9% (inactive).

As to `O=C(Nc1cccnc1)c1ccc(Cl)c([N+](=O)[O-])c1`, the inhibition was 52.4% (inactive).

For `Cc1cc(CNC(=O)c2cccc([N+](=O)[O-])c2)c2ccccc2n1`, the inhibition is 54% (inactive).

With `CCc1ccccc1NC(=O)[C@@H]1CCC(=O)N1C1OC(=O)c2c1ccc(OC)c2OC` (stereo partly specified), the inhibition is -2.37% (inactive).

Turning to `Oc1ccc(-c2nncn2-c2ccccc2)cc1`, the inhibition was -7.57% (inactive).

Take `COc1ccc(Nc2nc(=O)[nH]nc2C)cc1`: the inhibition is 16.1% (inactive).

As to `CCn1c(COc2ccccc2)nnc1SCC(=O)Nc1ccc2c(c1)OCCO2`, the inhibition is 4.75% (inactive).

As for `Cc1onc(C(=O)NCc2ccc(F)cc2)c1[N+](=O)[O-]`, the inhibition is 15.4% (inactive).

Consider `COc1ccc(C(C)C)cc1S(=O)(=O)Nc1ncn[nH]1`, for which the inhibition is -1.36% (inactive).

Regarding `CC(=O)Nc1ccc(S(=O)(=O)N2CCC(C(=O)N[C@@H](Cc3ccccc3)C(=O)O)CC2)cc1`, the inhibition was -6.49% (inactive).

For the compound `COc1ccc(CNC(=O)c2c[nH]c3c(OC)cc(OC)cc3c2=O)cc1`, the inhibition was -11.7% (inactive).

Consider `COc1ccc(-c2cc(=O)c3c(O)cc(O[C@@H]4O[C@H](CO[C@@H]5O[C@@H](C)[C@H](O)[C@@H](O)[C@H]5O)[C@@H](O)[C@H](O)[C@H]4O)cc3o2)cc1O`, for which the inhibition is -12.1% (inactive).

For the compound `COc1ccc(C2CC(c3ccc([N+](=O)[O-])cc3)=NN2C(C)=O)cc1` (stereo unspecified), the inhibition was 37.4% (active).

`Cc1ccc(NC(=O)NCC(c2cccnc2)N2CCOCC2)cc1` (stereo unspecified): the inhibition was -5.81% (inactive).

With `Nc1nc(SCC(=O)Nc2cc(C(F)(F)F)ccc2Cl)[nH]c(=O)c1NC(=O)c1ccco1`, the inhibition was -1.11% (inactive).

`CCCN1C2=C(C(=O)CCC2)C(c2ccc(O)c(Br)c2)C2=C1CCCC2=O`: the inhibition was 6.12% (inactive).

In the case of `Cc1ccc(S(=O)(=O)c2nc(-c3cccs3)oc2NCc2cccnc2)cc1`, the inhibition was -2.32% (inactive).

Consider `CC1CN(S(=O)(=O)c2cccc(C(F)(F)F)c2)CN1C(=O)N1CCOCC1` (stereo unspecified), for which the inhibition was 29.9% (inactive).

Take `COc1cc(S(=O)(=O)N2CCN=C2c2ccccc2)ccc1Cl`: the inhibition is -4.87% (inactive).

Take `Cc1ccc2c(c1)N(S(=O)(=O)c1cc(-c3cc(C)no3)ccc1C)CCO2`: the inhibition is 18.2% (inactive).

For the compound `Cc1ccc(SCC(CC(C)C)N2CCN(CCc3ccccc3)CCC2=O)cc1` (stereo unspecified), the inhibition was 64.5% (active).

Regarding `CNC(=O)C1CCN(S(=O)(=O)c2c(C)noc2/C=C/c2cccc(C)c2)CC1`, the inhibition was -9.45% (inactive).

Take `O=C(c1ccccc1)c1ccc(C(=O)N2CCN(c3ccccc3)CC2)cc1`: the inhibition is 30.8% (inactive).

With `c1csc(-c2cn3c(n2)SCC3)c1`, the inhibition was 16.5% (inactive).

For `Cc1cc(-c2csc(N)n2)c(C)n1Cc1ccccc1`, the inhibition is 28.2% (active).

`Cc1ccc2[nH]cc(CCNC(=O)C3CCCCC3)c2c1`: the inhibition was -0.198% (inactive).

Turning to `Nc1nc(Nc2ccccc2)nc(NCCO)c1[N+](=O)[O-]`, the inhibition is 16.8% (inactive).

Turning to `Cc1ccc(C(=O)Cn2cc([N+](=O)[O-])nc2C)cc1`, the inhibition is -7.99% (inactive).

`Cc1cc(Br)ccc1NC(=O)c1sc2ncn(CC(=O)N3CCN(c4ccccn4)CC3)c(=O)c2c1C`: the inhibition is -6.73% (inactive).

For `CC(=O)Nc1ccc(NC(=O)c2ccc3c(c2)C(=O)N(c2ccccc2C)C3=O)cc1`, the inhibition is -4.3% (inactive).

For the compound `CCN(CC)S(=O)(=O)c1ccc2nc(COC(=O)c3n[nH]c4ccccc34)[nH]c2c1`, the inhibition is -12.2% (inactive).
